High-throughput results from PubChem.
A selection: hits, their analogues and other compounds. The true share with any hit is near 3.4%.
MEKK2wt PB1 HTS = raises or lowers MEK5 binding to wildtype human MEKK2 PB1 domain. Q9Y2U5. bead flow cytometry, Alexa488-MEK5 binding to MEKK2 WT; actives lie on both sides. binding response (% of control), % at 10 µM. 1.1% of 290,000 active. AID 1531; in the data active = binding response below about 67% or above about 130%
TMEM16A inh = mouse TMEM16A channel inhibition, primary screen; HEK293 TMEM16A/YFP iodide influx fluorescence, ionomycin; normalized B-score (activity score, 25-100; higher = stronger inhibition) at 10 µM; 1.2% of 310,000 active; AID 588511;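 active = ratio plate-corrected score three or more library SD toward inhibition, starting fluorescence score within five deviations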;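 also: score derived from kinetic fluorescence span divided by baseline fluorescence per well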
MEKK3 PB1 HTS = MEKK3-MEK5 PB1 interaction, increase or decrease. binding response (% of control), % at 10 µM. 1.4% of 290,000 active. bead-based flow cytometry, Alexa488-MEK5 binding to MEKK3; actives lie on both sides; 0 = blocked by unlabeled MEK5, 100 = vehicle. Q99759;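 active = binding response more than 3 SD above or below the average of its plate-row segment, actives on both sides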;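 also: Alexa488 bead fluorescence after subtracting the streptavidin-only scavenger bead signal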
NTR1 agonist = NTR1 (human) agonism; P30989; NTR1-U2OS beta-arrestin-GFP spot imaging, agonist mode; activation, % at 20 µM; 0.17% of 330,000 active; AID 493036;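 active = activation at or above 40% of the spot to cytoplasm intensity ratio, with at least 20 cells analyzed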;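 also: 0% = DMSO without peptide and 100% = 100 nM NTR1 peptide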
Target sequence (P30989 whole entry, looked up): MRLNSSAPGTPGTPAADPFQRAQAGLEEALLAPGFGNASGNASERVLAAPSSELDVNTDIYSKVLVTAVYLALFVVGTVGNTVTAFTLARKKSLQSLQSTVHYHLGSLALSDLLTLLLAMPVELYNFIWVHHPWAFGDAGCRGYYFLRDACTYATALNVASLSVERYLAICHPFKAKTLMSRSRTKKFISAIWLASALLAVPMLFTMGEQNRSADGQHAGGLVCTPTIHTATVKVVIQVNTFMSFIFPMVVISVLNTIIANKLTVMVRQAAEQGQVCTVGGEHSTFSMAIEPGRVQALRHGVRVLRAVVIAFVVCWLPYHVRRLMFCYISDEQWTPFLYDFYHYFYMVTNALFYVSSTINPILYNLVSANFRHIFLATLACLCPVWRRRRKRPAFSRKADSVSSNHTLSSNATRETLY
MEKK2 mut-MEK5 = signal of MEK5 binding to mutant human MEKK2 PB1 domain; AID 1530; 0.35% of 290,000 active; percent response, % at 10 µM; bead flow cytometry, Alexa488-MEK5 binding to MEKK2 mutant; in the data active = percent response above about 24%, passing the limit was not always enough
TMEM16A act = mouse TMEM16A channel activation, primary screen; Q8BHY3; HEK293 TMEM16A/YFP-H148Q/I152L, iodide quench fluorescence; hits give low values; B-score at 10 µM; 0.3% of 340,000 active; AID 623877;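 active = fluorescence-ratio B-score plate-corrected deviation score at least 3 library SD below zero, with starting fluorescence score within 5 deviations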;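 also: channel opened by trigger with iodide after compound preincubation; score built on the fluorescence ratio of max minus min over baseline; more negative score means more quench and so TMEM16A activation or potentiation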
MEKK2wt confirm = raises or lowers MEK5 binding to wildtype human MEKK2, retest; shares compounds with MEKK3 PB1 HTS; bead flow cytometry, Alexa488-MEK5 binding to MEKK2 WT; actives lie on both sides; binding response (% of control), % at 10 µM; 2.4% of 5,900 active; in the data active = binding response below about 16% or above about 210%; inactive = in between
MEKK2mut-MEK5 = signal of MEK5 binding to mutant human MEKK2, retest. shares compounds with MEKK3 PB1 HTS. bead flow cytometry, Alexa488-MEK5 binding to MEKK2 mutant. percent response, % at 10 µM. 2% of 5,900 active. AID 1893; in the data active = percent response mostly above about 71%, no sharp cut-off; inactive = mostly below about 38%;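 also: higher means compound restores mutant binding toward wildtype level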
MEKK3-MEK5 inh = MEKK3-MEK5 PB1 inhibition, single concentration confirmation; shares compounds with MEKK3 PB1 HTS; bead flow cytometry, Alexa488-MEK5 binding to MEKK3; hits give low values; binding response (% of control), % at 10 µM; 1.8% of 5,900 active; AID 1894;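 active = binding response below 72% of control, or above a set upper limit, though filed actives all read lower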;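 also: 100% = DMSO only wells and 0% = binding blocked by excess unlabeled MEK5; lower values mean stronger disruption of MEK5 binding to MEKK3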
An asterisk follows results filed as active; [ ] = another dose, or the depositor's remark.

What do the screens show for `Cc1ccc(C(=O)N/C(=C\C=C\c2ccccc2)C(=O)NCc2ccco2)cc1`?
MEKK2wt PB1 HTS: 107; TMEM16A inh: inactive; MEKK3 PB1 HTS: 146*; NTR1 agonist: -2; MEKK2 mut-MEK5: 0; TMEM16A act: inactive; MEKK2wt confirm: 96; MEKK2mut-MEK5: -5; MEKK3-MEK5 inh: 101

Results for O=c1oc2ccccc2c(NCc2ccccc2F)c1[N+](=O)[O-] ?
MEKK2wt PB1 HTS: 105; TMEM16A inh: inactive; MEKK3 PB1 HTS: 136*; NTR1 agonist: 0; MEKK2 mut-MEK5: -1; TMEM16A act: inactive; MEKK2wt confirm: 115; MEKK2mut-MEK5: 9; MEKK3-MEK5 inh: 107

What do the screens show for `O=C(N/N=C/c1ccc(Cl)cc1Cl)c1ccncc1`?
MEKK2wt PB1 HTS: 107; TMEM16A inh: inactive; MEKK3 PB1 HTS: 102; NTR1 agonist: -1; MEKK2 mut-MEK5: 5; TMEM16A act: inactive

How did COc1cc(/C=N/NC(=O)C[n+]2ccccc2)cc(OC)c1OC(C)=O do in these assays?
MEKK2wt PB1 HTS: 60*[inhibitor]; TMEM16A inh: inactive; MEKK3 PB1 HTS: 73*[inhibitor]; NTR1 agonist: 0; MEKK2 mut-MEK5: -30; TMEM16A act: inactive; MEKK2wt confirm: 86; MEKK2mut-MEK5: -11; MEKK3-MEK5 inh: 82

How did CCN(CC)S(=O)(=O)c1ccc(OC)c(NC(=O)C(C)Oc2ccc3c(C)cc(=O)oc3c2)c1 (centres undefined) do in these assays?
MEKK2wt PB1 HTS: 107; TMEM16A inh: inactive; MEKK3 PB1 HTS: 145*; NTR1 agonist: 3; MEKK2 mut-MEK5: 0; TMEM16A act: inactive; MEKK2wt confirm: 103; MEKK2mut-MEK5: 3; MEKK3-MEK5 inh: 105

What do the screens show for `Cc1ccc(C(=O)N2CCN=C2SCc2ccc([N+](=O)[O-])cc2)cc1C`?
MEKK2wt PB1 HTS: 82; TMEM16A inh: inactive; MEKK3 PB1 HTS: 64*[inhibitor]; NTR1 agonist: 4; MEKK2 mut-MEK5: -4; TMEM16A act: inactive; MEKK2wt confirm: 96; MEKK2mut-MEK5: -2; MEKK3-MEK5 inh: 98

What do the screens show for `O=[N+]([O-])c1cccnc1N1CCOCC1`?
MEKK2wt PB1 HTS: 113; TMEM16A inh: inactive; MEKK3 PB1 HTS: 104; NTR1 agonist: 0; MEKK2 mut-MEK5: 8; TMEM16A act: inactive

Results for COc1ccccc1-c1c(C)nn2c(N3CCOCC3)cc(C)nc12 ?
MEKK2wt PB1 HTS: 104; TMEM16A inh: inactive; MEKK3 PB1 HTS: 101; NTR1 agonist: 0; MEKK2 mut-MEK5: 1; TMEM16A act: inactive

Results for O=C(Nc1ccn(Cc2ccccc2)n1)c1ccc2c(c1)OCO2 ?
MEKK2wt PB1 HTS: 99; TMEM16A inh: inactive; MEKK3 PB1 HTS: 102; NTR1 agonist: 0; MEKK2 mut-MEK5: -2; TMEM16A act: inactive

What do the screens show for `c1coc(-c2nc3c([nH]2)CCc2nonc2-3)c1`?
MEKK2wt PB1 HTS: 98; TMEM16A inh: inactive; MEKK3 PB1 HTS: 98; NTR1 agonist: 0; MEKK2 mut-MEK5: -1; TMEM16A act: inactive

How did Cc1cc(NS(=O)(=O)c2ccc(NC(=O)CSc3nnc(-c4ccco4)n3N)cc2)nc(C)n1 do in these assays?
MEKK2wt PB1 HTS: 114; TMEM16A inh: inactive; MEKK3 PB1 HTS: 99; NTR1 agonist: -1; MEKK2 mut-MEK5: 19; TMEM16A act: inactive

What do the screens show for `COCCCNC(=S)NNC(=O)c1ccoc1C`?
MEKK2wt PB1 HTS: 101; TMEM16A inh: inactive; MEKK3 PB1 HTS: 74*[inhibitor]; NTR1 agonist: -1; MEKK2 mut-MEK5: -3; TMEM16A act: inactive; MEKK2wt confirm: 105; MEKK2mut-MEK5: 1; MEKK3-MEK5 inh: 102

Results for COc1cc(/C=N/N=C(N)N)ccc1OCc1ccc(Cl)cc1 ?
MEKK2wt PB1 HTS: 230*; TMEM16A inh: 100*; MEKK3 PB1 HTS: 122; NTR1 agonist: 4; MEKK2 mut-MEK5: 69*; TMEM16A act: inactive; MEKK2wt confirm: 180; MEKK2mut-MEK5: 48; MEKK3-MEK5 inh: 102

What do the screens show for `C=CC#CC[N+]1(CC#Cc2ccccc2)CCOCC1`?
MEKK2wt PB1 HTS: 99; MEKK3 PB1 HTS: 51*[inhibitor]; MEKK2 mut-MEK5: 11; TMEM16A act: inactive; MEKK2wt confirm: 113; MEKK2mut-MEK5: 21; MEKK3-MEK5 inh: 35*

Results for CSc1nnc(N2C(=O)C(O)=C(C(=O)c3ccco3)C2c2cccc(Cl)c2)s1 (centres undefined) ?
MEKK2wt PB1 HTS: 100; TMEM16A inh: inactive; MEKK3 PB1 HTS: 101; MEKK2 mut-MEK5: -6; TMEM16A act: inactive

Results for Cc1ccccc1C(=O)Nc1nc2c(C)csc2c(=O)s1 ?
MEKK2wt PB1 HTS: 107; TMEM16A inh: inactive; MEKK3 PB1 HTS: 128*; NTR1 agonist: 6; MEKK2 mut-MEK5: 25; TMEM16A act: inactive; MEKK2wt confirm: 94; MEKK2mut-MEK5: -10; MEKK3-MEK5 inh: 97

Results for COc1cccc(OCc2cc(C(=O)NCCN3CCCCC3CO)no2)c1 (centres undefined) ?
MEKK2wt PB1 HTS: 109; TMEM16A inh: inactive; MEKK3 PB1 HTS: 100; NTR1 agonist: 0; MEKK2 mut-MEK5: 4; TMEM16A act: inactive

How did C/C(=N\OCC(=O)N/N=C/c1ccc(C)cc1O)c1cccs1 do in these assays?
MEKK2wt PB1 HTS: 120; TMEM16A inh: inactive; MEKK3 PB1 HTS: 124*; NTR1 agonist: -2; MEKK2 mut-MEK5: 7; TMEM16A act: inactive; MEKK2wt confirm: 109; MEKK2mut-MEK5: 7; MEKK3-MEK5 inh: 108

How did CC1CCN(CCOCCOc2ccc(Cl)cc2Br)CC1 do in these assays?
MEKK2wt PB1 HTS: 147*; TMEM16A inh: inactive; MEKK3 PB1 HTS: 106; NTR1 agonist: 0; MEKK2 mut-MEK5: 21; TMEM16A act: inactive; MEKK2wt confirm: 158; MEKK2mut-MEK5: 28; MEKK3-MEK5 inh: 110

How did Cc1c(NS(=O)(=O)c2ccccc2)c(=O)n(-c2ccccc2)n1C do in these assays?
MEKK2wt PB1 HTS: 124; TMEM16A inh: inactive; MEKK3 PB1 HTS: 126*; NTR1 agonist: -1; MEKK2 mut-MEK5: 7; TMEM16A act: inactive; MEKK2wt confirm: 92; MEKK2mut-MEK5: -8; MEKK3-MEK5 inh: 97

How did Cc1ccc(S(=O)(=O)N(C)CC(=O)OCC(=O)NCCc2ccc(S(N)(=O)=O)cc2)cc1 do in these assays?
NTR1 agonist: 0; TMEM16A act: inactive
